M1 PAM: potentiates human M1 receptor response to acetylcholine; activation, % at 3 µM; P11229; 360,000 compounds, 0.088% hits; AID 588819; CHO-K1 hM1, Fluo-8 calcium fluorescence, ACh EC20; 0% = ACh EC20, 100% = maximal ACh; in the data active means activation above about 19%, passing the limit was not always enough
SKN-1 inh: inhibitors of C. elegans SKN-1; C. elegans VP596 Pgst-4::GFP/RFP ratio, acrylamide-induced, 24 h; inhibition, % at 21.8 µM; 360,000 compounds, 0.49% hits; AID 624304;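 active means interference check ratio from 0.5 to 1.5 plus GFP to RFP signal ratio inhibition reaching or exceeding a fixed threshold, cut at about 30% in these data, passing the limit was not always enough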
ATG4B inhibitor: blocks human ATG4B protease cleavage of LC3 substrate; Q9Y4P1; ATG4B cleavage of LC3-PLA2, NBD-HPC fluorescence, 1 h; inhibition, % at 8.33 µM; 340,000 compounds, 0.51% hits; in the data active means inhibition above about 40%
Target sequence (Q9Y4P1 whole entry, looked up): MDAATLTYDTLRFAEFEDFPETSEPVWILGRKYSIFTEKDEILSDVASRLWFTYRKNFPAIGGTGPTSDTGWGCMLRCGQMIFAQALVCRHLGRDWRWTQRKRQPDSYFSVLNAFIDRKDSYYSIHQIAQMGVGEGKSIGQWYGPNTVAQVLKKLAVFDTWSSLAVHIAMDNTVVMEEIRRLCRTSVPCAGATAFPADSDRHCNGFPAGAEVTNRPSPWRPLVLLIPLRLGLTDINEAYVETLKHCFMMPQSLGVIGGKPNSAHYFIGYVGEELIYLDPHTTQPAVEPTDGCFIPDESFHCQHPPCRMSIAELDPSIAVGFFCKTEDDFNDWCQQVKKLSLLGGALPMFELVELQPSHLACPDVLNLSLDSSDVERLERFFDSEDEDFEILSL
CHRM1 antagonist: blocks human M1 muscarinic receptor; P11229; CHO-K1 hM1, Fluo-8 calcium fluorescence, ACh EC80 antagonist; inhibition, % at 3 µM; 360,000 compounds, 1.3% hits;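 active means percent inhibition above its own plate's cutoff, namely the mean of that plate's compound wells plus 3 SD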;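 further: peak over basal fluorescence ratio during 140 s after agonist addition; 0% = ACh EC80 plus DMSO and 100% = DMSO alone without agonist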
Myeloid diff MLP: compounds promoting myeloid differentiation. calls only at 10 µM. ER-HoxA9 myeloid progenitors, lysozyme-GFP differentiation, flow cytometry. 360,000 compounds, 1% hits;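 active means normalized GFP-positive differentiation at or above the plate's own cutoff, the solvent-only control mean plus 3 SD; inconclusive means no clear call, values can overlap the other calls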;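 further: cells exposed to compound for four days before flow analysis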
CHRM1 agonist: agonists of human M1 muscarinic receptor | P11229 | CHO-K1 hM1, Fluo-8 calcium fluorescence, agonist mode; 0% DMSO, 100% acetylcholine EC100 | activation, % at 3 µM | 360,000 compounds, 0.33% hits;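 active means activation above the run's mean compound activation plus 3 SD, cut at about 16% in these data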;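 further: peak over basal fluorescence ratio within a 140 s kinetic read after compound addition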
Myeloid diff: compounds promoting myeloid differentiation; shares compounds with Myeloid diff MLP; ER-HoxA9 myeloid progenitors, GFP/Mac1 double-positive flow; calls only; 2,300 compounds, 2% hits;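 active means share of green or green-and-red cells above 9 and 9% in run 1 or 4 and 3% in run 2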
GFP autofluor: flagged as fluorescent in myeloid differentiation counter-screen. shares compounds with Myeloid diff MLP. ER-HoxA9 myeloid progenitors, no estrogen, GFP autofluorescence flow cytometry; vehicle wells 0%, positive control 100%. fluorescence response, % (concentration not given with the values). 2,300 compounds, 7.4% hits;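 active means over 5% cells positive for green fluorescent reporter, or over 2% positive for both it and APC stain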;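 further: range taken on the double positive population between DMSO and positive control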
Active calls of the source: *. Rows were chosen to be rich in hits. Some 3.5% of all compounds tested hit in one or more screens of this group.

O=c1c2c(nc3n1CCCCC3)-c1ccccc1CC21CCCCC1 was read as M1 PAM -4.9, SKN-1 inh 15.8, ATG4B inhibitor 6.9, CHRM1 antagonist -0.8, Myeloid diff MLP inactive, CHRM1 agonist -3.6, Myeloid diff inactive and GFP autofluor 0.0.
Screening COC(=O)c1ccc2c(c1)C(C)(C)C(/C=C/c1ccc(O)cc1)=[N+]2C returned M1 PAM 6.4, SKN-1 inh 85.9, ATG4B inhibitor 2.7, CHRM1 antagonist 15.2 and CHRM1 agonist 6.0.
Cc1c(CCOC(=O)c2cc([N+](=O)[O-])cc([N+](=O)[O-])c2)sc[n+]1CC(=O)c1ccccc1 was read as M1 PAM -16.0, SKN-1 inh 6.6, ATG4B inhibitor -8.8, CHRM1 antagonist 31.8, Myeloid diff MLP inactive and CHRM1 agonist -6.2.
For Cc1ccc2oc(=O)c3cnn(CC(=O)N4CCCc5ccccc54)c3c2c1 the results were M1 PAM 7.2, SKN-1 inh -8.6, ATG4B inhibitor -1.0, CHRM1 antagonist 1.8, Myeloid diff MLP inactive, CHRM1 agonist -2.3, Myeloid diff inactive and GFP autofluor 0.2.
For COCCn1cnc2c1c(=O)[nH]c(=O)n2Cc1ccccc1 the results were M1 PAM -4.1, SKN-1 inh 9.0, ATG4B inhibitor 3.4, CHRM1 antagonist 3.9, Myeloid diff MLP inactive and CHRM1 agonist -4.3.
For O=C(c1cc(-c2ccccc2Cl)nc2ccccc12)N1CCN(c2ccccn2)CC1 the results were M1 PAM 12.0, SKN-1 inh -2.5, ATG4B inhibitor -5.5, CHRM1 antagonist -16.0, Myeloid diff MLP inactive, CHRM1 agonist -2.0, Myeloid diff inactive and GFP autofluor 4.5.
For CSCCC(C(=O)Nc1c(C)cccc1C)N(C)CCc1ccccc1 (centres undefined) the results were M1 PAM 5.5, SKN-1 inh 0.2, CHRM1 antagonist -6.6, Myeloid diff MLP inactive and CHRM1 agonist -2.4.
For Cc1ccc(N=C2NC(=O)/C(=C/c3cn(C)c4ccccc34)S2)cc1C the results were M1 PAM -8.0, SKN-1 inh 28.2, ATG4B inhibitor 8.5, CHRM1 antagonist 6.6, Myeloid diff MLP active, CHRM1 agonist 1.4, Myeloid diff inactive and GFP autofluor 35.3*.
Screening O=S(=O)(c1ccc2c(c1)OCCO2)N1CCC(c2nc3ccc(Cl)cc3[nH]2)CC1 returned M1 PAM 5.8, SKN-1 inh 5.2, ATG4B inhibitor -4.8, CHRM1 antagonist 0.1, Myeloid diff MLP inactive, CHRM1 agonist 12.4, Myeloid diff inactive and GFP autofluor 0.0.
`COc1ccc(-n2c(SCC(=O)Nc3cc(C)on3)nc3ccccc3c2=O)cc1Cl` gave M1 PAM 20.6, SKN-1 inh -9.6, ATG4B inhibitor 0.8, CHRM1 antagonist -25.6, Myeloid diff MLP inactive, CHRM1 agonist 2.7, Myeloid diff inactive and GFP autofluor 0.0.
COc1ccc(CCCNC(=O)C2(C)Cc3c(-c4ccc(NC(C)=O)cc4)ccnc3O2)cc1 (centres undefined) was read as M1 PAM -10.2, SKN-1 inh 9.9, CHRM1 antagonist 20.9, Myeloid diff MLP inactive and CHRM1 agonist -2.4.
`Cc1oc2ccc(O)cc2c1C(=O)c1ccc(Br)cc1` gave M1 PAM -2.5, SKN-1 inh 9.2, ATG4B inhibitor -3.2, CHRM1 antagonist 2.1, Myeloid diff MLP inactive and CHRM1 agonist -1.2.
`O=C(CNS(=O)(=O)c1ccccc1F)OCC(=O)c1c[nH]c2ccccc12` gave M1 PAM -5.8, SKN-1 inh 11.8, ATG4B inhibitor -10.2, CHRM1 antagonist 8.0, Myeloid diff MLP inactive and CHRM1 agonist -3.0.
CO/N=C(\CS(=O)(=O)Cc1ccc(OC)cc1)c1ccc(Cl)cc1 was read as M1 PAM -2.7, SKN-1 inh 11.9, ATG4B inhibitor 7.2, CHRM1 antagonist 0.7, Myeloid diff MLP inactive, CHRM1 agonist -5.2, Myeloid diff inactive and GFP autofluor 2.9.
Screening CCN(CC)c1ccc(/C=C2\CCC(/C=C(\C#N)C(=O)Nc3ccccc3F)=C2N2CCOCC2)cc1 returned M1 PAM 9.3, SKN-1 inh 23.6, ATG4B inhibitor -2.0, CHRM1 antagonist -2.6, Myeloid diff MLP inactive, CHRM1 agonist -7.2, Myeloid diff inactive and GFP autofluor 5.5*.
For COc1ccc2c(c1OC)CN1CCc3cc4c(cc3[C@@H]1[C@@H]2O)OCO4 the results were M1 PAM 12.8, SKN-1 inh 0.8, ATG4B inhibitor -3.5, CHRM1 antagonist -13.3, Myeloid diff MLP active, CHRM1 agonist -7.2, Myeloid diff inactive and GFP autofluor 2.8.
Screening O=C(COC(=O)COc1cccc2ccccc12)NCC(F)(F)F returned M1 PAM 4.7, SKN-1 inh 5.1, ATG4B inhibitor -1.8, CHRM1 antagonist -2.1, Myeloid diff MLP inactive, CHRM1 agonist -5.9, Myeloid diff inactive and GFP autofluor 0.4.
CCC1(c2ccc(F)cc2)NC(=O)N(CC(=O)N2CCN(S(=O)(=O)c3ccc(C)cc3C)CC2)C1=O (centres undefined) was read as M1 PAM 2.4, SKN-1 inh -11.6, ATG4B inhibitor -18.4, CHRM1 antagonist 2.6, Myeloid diff MLP active, CHRM1 agonist -5.5, Myeloid diff inactive and GFP autofluor 2.8.
`CCOc1ccc(-n2c(COc3ccc(C)cc3)nnc2SCC(N)=O)cc1` gave M1 PAM 8.0, SKN-1 inh -11.9, ATG4B inhibitor -11.9, CHRM1 antagonist -14.5, Myeloid diff MLP inactive, CHRM1 agonist -0.3, Myeloid diff inactive and GFP autofluor 0.4.
For NC(=O)c1nn(-c2ccccc2)nc1NC(=O)CN1CCOCC1 the results were M1 PAM 2.2, SKN-1 inh -1.7, ATG4B inhibitor -2.4, CHRM1 antagonist -2.3, Myeloid diff MLP inactive and CHRM1 agonist -2.4.
Cc1c(C(=O)C(C)C)n(C)c2ccccc12 was read as M1 PAM 16.9, SKN-1 inh 3.9, ATG4B inhibitor 2.7, CHRM1 antagonist -61.4, Myeloid diff MLP inactive, CHRM1 agonist 1.6, Myeloid diff inactive and GFP autofluor 0.5.
C=CCS(=O)(=O)N1CCCC(Cc2ccccc2C)(C(=O)OCC)C1 (centres undefined) was read as M1 PAM 2.6, SKN-1 inh -0.4, ATG4B inhibitor -2.6, CHRM1 antagonist 0.5, Myeloid diff MLP inactive and CHRM1 agonist -4.3.
`COc1cccc(C(O)c2nc(-c3ccccc3C)cs2)c1` (centres undefined) gave M1 PAM 0.5, SKN-1 inh 15.7, CHRM1 antagonist -3.9, Myeloid diff MLP active, CHRM1 agonist -5.4, Myeloid diff inactive and GFP autofluor 0.3.
For OC(CNCc1ccccc1)c1ccccc1 (centres undefined) the results were M1 PAM -0.8, SKN-1 inh -8.3, ATG4B inhibitor -10.7, CHRM1 antagonist -1.0, Myeloid diff MLP inactive and CHRM1 agonist -3.1.
